The entries come from a sample that favours hits as a whole.
Methyltransferases – Primary Screen for Target Class Profiling of Small Molecule Inhibitors of Methyltransferases; purified enzyme, MTase-Glo SAH luminescence; active compounds read low; calls only at 40 µM; 3.9% of 25,000 active; call rule not given here
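Each enzyme was assayed with SAM and its substrate. SAH formation detected by MTase-Glo luminescence; single-point 40 uM screen[…].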
MTase-Glo counter – detection enzyme interference, methyltransferase counter-screen | shares compounds with Methyltransferases | MTase-Glo coupled enzymes, SAH conversion luminescence, no MTase | Potency, µM (doses to about 57.3 µM), inactives show top-dose activity change, negative = inhibition, hits mostly inhibitors | 6% of 180 active; active means well fitted inhibition curve with a large enough effect; further: potency means the concentration at half of the fitted maximal effect
Active calls of the source: *; [ ] = another dose, or the depositor's remark. On the % scale 0 is the no-effect control and ±100 the full control effect.

Screening c1ccc(CNc2nc(-c3ccccc3)no2)cc1 returned Methyltransferases inactive.
NCC1CCN(c2nccc(-c3ccc4ccccc4c3)n2)CC1 was read as Methyltransferases inactive.
CN1CCN(c2nc3c(c(=O)[nH]2)CCN(Cc2cn[nH]c2-c2ccc(F)cc2)CC3)CC1 was read as Methyltransferases inactive.
`CC1(C(=O)Nc2ccccc2F)COCc2cnc(Nc3ccccc3)nc21` (configuration not stated) gave Methyltransferases inactive.
`COc1ccccc1-c1[nH]nc2ncc(C(=O)NCC3CC3)nc12` gave Methyltransferases active and MTase-Glo counter 1%[85.7 µM].
Screening C=CC(C)(CCC=C(C)C)O[C@@H]1O[C@H](CO)[C@@H](O)[C@H](O)[C@H]1O (some centres not stated) returned Methyltransferases inactive.
`O=C(OC[C@H]1O[C@H](O[C@]2(CO)O[C@H](CO)[C@@H](O)[C@@H]2O)[C@H](O)[C@@H](O)[C@@H]1O)c1ccc(O)cc1` gave Methyltransferases inactive.
`C=C1C(=O)O[C@@H]2[C@H]3C(C)=CC(=O)C3=C(C)[C@@H](OC(=O)/C(C)=C\C)[C@H](O)[C@@H]12` gave Methyltransferases inactive.
Screening N#Cc1ccccc1-c1cc2c(ccn2Cc2ccncc2)c(N2CCOCC2)n1 returned Methyltransferases active and MTase-Glo counter 4%[85.7 µM].
Screening CC1(C(=O)NC2CCCCC2)Cn2nc(-c3ccco3)cc2C(=O)N1c1ccc(F)cc1 (configuration not stated) returned Methyltransferases inactive.
Screening COc1cccc(-c2[nH]cnc2-c2ccccc2)c1OCCCN(C)C returned Methyltransferases inactive.
`CCOC(=O)c1cc2n(n1)CC(C)(C(=O)NC1CCCCC1)N(Cc1ccc3c(c1)OCO3)C2=O` (configuration not stated) gave Methyltransferases inactive.
For COCCn1ccc2c(C3=CCOCC3)nc(-c3cccc4[nH]ccc34)cc21 the results were Methyltransferases active and MTase-Glo counter -6%[85.7 µM].
For Cc1oc(C(O)c2ccccc2)nc1C(=O)Nc1ccc(C(=O)Nc2ccccc2)cc1 (configuration not stated) the results were Methyltransferases inactive.
Screening Cc1ccc(Cn2c(=O)c3ccccc3n3c(CCC(=O)NCc4ccc(F)cc4)nnc23)cc1 returned Methyltransferases inactive.
`O=C(CCc1ccccc1)N1CCNc2cnc(Nc3cccnc3)nc2C1` gave Methyltransferases active and MTase-Glo counter -1%[85.7 µM].
For COC(=O)Cn1nc(-c2cccc(OC)c2)c2ccccc21 the results were Methyltransferases inactive.
`C/C=C/c1ccc2oc(-c3ccc(O)c(OC)c3)c(C)c2c1` gave Methyltransferases inactive.
For Cc1ccc(N2C(=O)c3cc(-c4ccco4)nn3CC2(C)C(=O)NC2CCCCCC2)cc1 (configuration not stated) the results were Methyltransferases inactive.
`c1ccc(CCNc2nc3c(-c4ccccc4)nnn3c3ccccc23)cc1` gave Methyltransferases inactive.
For CCCSCCCN1C(=O)c2cc3ccc(OC)cc3n2CC1(C)C(=O)NC1CCCCC1 (configuration not stated) the results were Methyltransferases inactive.
Screening COc1ccc2c(c1)C(COCc1ccc(C(=O)O)cc1)=CC(C)(C)CO2 returned Methyltransferases inactive.
`CCC(C)NC(=O)c1ccc2c(=O)n(C(C)C)c3nn(Cc4cccc(Cl)c4)c(=O)n3c2c1` (configuration not stated) gave Methyltransferases inactive.
O=C(O)Cc1c(-c2ccccc2)c2cc(Br)ccc2[nH]c1=O was read as Methyltransferases inactive.
CC1(C(=O)NC2CCCC2)Cn2c(cc3sccc32)C(=O)N1Cc1ccccc1F (configuration not stated) was read as Methyltransferases inactive.
`Cc1ccc(CNC(=O)Cn2nc3n(C(C)C)c(=O)c4ccc(C(=O)NCC(C)C)cc4n3c2=O)cc1` gave Methyltransferases inactive.
For CC(C)OCCCNC(=O)CCc1nnc2n(Cc3ccccc3Cl)c(=O)c3ccccc3n12 the results were Methyltransferases inactive.
COc1cccc(N2C(=O)NC(=NC3CCCCC3)C23CCN(CC2CC2)C3)c1 (configuration not stated) was read as Methyltransferases inactive.
`CCOc1ccc(CN2C(=O)c3cc(-c4ccccc4)nn3CC2(C)C(=O)NCc2ccccc2OC)cc1` (configuration not stated) gave Methyltransferases inactive.
`CCCN1C(=O)c2c(C(=O)NCCC3=CCCCC3)ncn2CC1(C)C(=O)NCc1ccc(OC)cc1` (configuration not stated) gave Methyltransferases inactive.
`Cc1ccc(C)c(Cn2nc3n(CCCOC(C)C)c(=O)c4ccccc4n3c2=O)c1` gave Methyltransferases inactive.
Screening CCOC(=O)c1ccc2c(c1)C1C=CCC1C(c1ccc(Br)cc1)N2 (configuration not stated) returned Methyltransferases inactive.
`CCOc1ccc(CN2C(=O)c3nc4ccccc4n3CC2(C)C(=O)NC2CCCCC2)cc1` (configuration not stated) gave Methyltransferases inactive.
`COC(=O)c1ncn2c1C(=O)N(Cc1ccc(OC(C)C)cc1)C(C)(C(=O)NC1CCCCC1)C2` (configuration not stated) gave Methyltransferases inactive.
For CN(C)CCNC(=O)c1ccnc(-c2nnc3ccc(N(C)c4ccccc4)nn23)c1 the results were Methyltransferases active and MTase-Glo counter -7%[85.7 µM].
Screening Cc1cnc(CCNC(=O)c2n[nH]c(=O)c3ccccc23)n1C1CCCCC1 returned Methyltransferases active and MTase-Glo counter -6%.
CN1CCC(N2C[C@@H]3C[C@H]2C(=O)N(CC2CC2)c2ccccc2O3)CC1 was read as Methyltransferases active and MTase-Glo counter -5%[85.7 µM].
Screening CCN(CC)Cc1cnc2c(C(=O)N3CCCN4CCC[C@H]4C3)cnn2c1 returned Methyltransferases active and MTase-Glo counter 2%.
Screening CN(CC(=O)Nc1cccc(F)c1)S(=O)(=O)c1ccc2[nH]c3c(c2c1)CCCC3 returned Methyltransferases inactive.
C[C@@H]1O[C@@H](O[C@@H]2CO[C@@H](O[C@H]3CC[C@@]4(C)C(CC[C@]5(C)C4CC=C4[C@@H]6CC(C)(C)CC[C@]6(C(=O)O[C@@H]6O[C@H](CO)[C@@H](O)[C@H](O)[C@H]6O)CC[C@]45C)[C@]3(C)CO)[C@H](O)[C@H]2O[C@@H]2O[C@H](CO)[C@@H](O)[C@H](O)[C@H]2O)[C@H](O)[C@H](O)[C@H]1O (some centres not stated) was read as Methyltransferases inactive.
For O=C(NCc1cccc(Cl)c1)c1cnc2c(c1)N(C(=O)Cc1ccc(O)cc1)CCC2 the results were Methyltransferases active and MTase-Glo counter 18µM*.
For CCC(C)NC(=O)c1ccc2c(=O)n(CC(C)C)c3nn(Cc4cccc(F)c4)c(=O)n3c2c1 (configuration not stated) the results were Methyltransferases inactive.
`COC(=O)c1cc2n(n1)CC(C)(C(=O)NC1CCCCC1)N(c1cc(C)cc(C)c1)C2=O` (configuration not stated) gave Methyltransferases inactive.

Source: PubChem
